Assay results reported in PubChem BioAssay (NCI).
Compounds without any hit were thinned out: in the full panel of roughly 83,000, 20% have a hit.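 Note: values are percent growth. 100 is the growth of untreated cells, values between 100 and 0 indicate rising inhibition; between -100 and 0 indicates cell death.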 Active and inactive are the calls of the source. Rule for the calls: active = growth percent below 10; inactive = the rest.

Each compound was assayed on MDA-MB-231 breast (assay: NCI-60 one-dose screen, 48 h (100 = growth as untreated, 0 = no growth, -100 = all killed)). Conditions: 10 µM unless noted.
In the case of `COc1ccc(C(=O)c2cc(OC)c(OC)c(OC)c2)cc1OC(C)=O`, the growth is reported as 33.8% (inactive). With `COc1ccc(N(CC(=O)NCCC[Te]c2ccccc2)C(=O)CNC(=O)OC(C)(C)C)cc1` the growth was 1.63% (active). `COC(=O)[C@@H](C)C[C@H](Cc1ccccc1)NC(=O)c1csc([C@@H](C[C@H](C(C)C)N(C)C(=O)[C@@H](NC(=O)[C@H]2CCCCN2C)C(C)C)OC(C)=O)n1` was tested, and the growth was 1.38% (active). `CC[C@H](C)[C@@H]1OC(=O)C(C)(C)[C@H](O)[C@H](Cc2ccccc2)OC(=O)[C@H](C(C)C)OC(=O)[C@@H](NC(=O)c2cccc(NC=O)c2O)[C@@H](C)OC1=O` was tested, and the growth was 59.1% (inactive). With `NC(=O)CNc1ccc([As]=[As]c2ccc(NCC(N)=O)cc2)cc1` (configuration not stated) the growth was 30% (inactive). `Fc1ccc2c(c1)c(-c1nc(-c3c[nH]c4ncccc34)cs1)cn2CCN1CCOCC1` was tested, and the growth was 42.6% (inactive). With `O=C([O][Hg][CH2]C1COCC([CH2][Hg][O]C(=O)c2ccccc2)O1)c1ccccc1` (configuration not stated) the growth was 105% (inactive). In the case of `O=[N+]([O-])CC(c1ccccc1Cl)c1c(-c2ccccc2)[nH]c2ccccc12` (configuration not stated), the growth is reported as 46.2% (inactive). For `CCn1c2ccccc2c2cc(C(=O)c3cccc4c3CCCN4)ccc21`, the growth was 98.1% (inactive). In the case of `COc1ccc(/C(C)=C(\c2ccc(OCCN3CCOCC3)cc2)c2ccc(OC(=O)Cc3ccccc3)cc2)cc1`, the growth is reported as 109% (inactive). In the case of `Cc1cc(N(CCCl)CCCl)ccc1C=Nc1ccc(-c2csc(Cc3ccccc3)n2)cc1`, the growth is reported as 83.3% (inactive). For `Cc1ccc2c(C(C[N+](=O)[O-])c3cccs3)c(-c3ccccc3)[nH]c2c1` (configuration not stated), the growth was 44.1% (inactive).
